Laboratory results published in ChEMBL document CHEMBL3988442, “University of Dundee, Small-Polar-MMV Screening Library” (2021).
For part of these data: Potency and affinity values are given separately.

Legend:
Parameters in all cases: scale not given: direction of the effect not stated beside the values
[1] = target: Protein translocase subunit SecA (Escherichia coli (strain K12)) (UniProt P10408); experiment: Assay to Identify E. coli SecA ATPase Inhibitors; type: functional; details: 30 µM
[2] = target: T1, Ubiquitin-activating enzyme e1, putative (Leishmania donovani (strain BPK282A1)) (UniProt E9BSI1); experiment: Leishmania donovani Ubiquitin Activating Enzyme (LdE1); type: functional; details: 30 µM
T1 sequence (whole entry): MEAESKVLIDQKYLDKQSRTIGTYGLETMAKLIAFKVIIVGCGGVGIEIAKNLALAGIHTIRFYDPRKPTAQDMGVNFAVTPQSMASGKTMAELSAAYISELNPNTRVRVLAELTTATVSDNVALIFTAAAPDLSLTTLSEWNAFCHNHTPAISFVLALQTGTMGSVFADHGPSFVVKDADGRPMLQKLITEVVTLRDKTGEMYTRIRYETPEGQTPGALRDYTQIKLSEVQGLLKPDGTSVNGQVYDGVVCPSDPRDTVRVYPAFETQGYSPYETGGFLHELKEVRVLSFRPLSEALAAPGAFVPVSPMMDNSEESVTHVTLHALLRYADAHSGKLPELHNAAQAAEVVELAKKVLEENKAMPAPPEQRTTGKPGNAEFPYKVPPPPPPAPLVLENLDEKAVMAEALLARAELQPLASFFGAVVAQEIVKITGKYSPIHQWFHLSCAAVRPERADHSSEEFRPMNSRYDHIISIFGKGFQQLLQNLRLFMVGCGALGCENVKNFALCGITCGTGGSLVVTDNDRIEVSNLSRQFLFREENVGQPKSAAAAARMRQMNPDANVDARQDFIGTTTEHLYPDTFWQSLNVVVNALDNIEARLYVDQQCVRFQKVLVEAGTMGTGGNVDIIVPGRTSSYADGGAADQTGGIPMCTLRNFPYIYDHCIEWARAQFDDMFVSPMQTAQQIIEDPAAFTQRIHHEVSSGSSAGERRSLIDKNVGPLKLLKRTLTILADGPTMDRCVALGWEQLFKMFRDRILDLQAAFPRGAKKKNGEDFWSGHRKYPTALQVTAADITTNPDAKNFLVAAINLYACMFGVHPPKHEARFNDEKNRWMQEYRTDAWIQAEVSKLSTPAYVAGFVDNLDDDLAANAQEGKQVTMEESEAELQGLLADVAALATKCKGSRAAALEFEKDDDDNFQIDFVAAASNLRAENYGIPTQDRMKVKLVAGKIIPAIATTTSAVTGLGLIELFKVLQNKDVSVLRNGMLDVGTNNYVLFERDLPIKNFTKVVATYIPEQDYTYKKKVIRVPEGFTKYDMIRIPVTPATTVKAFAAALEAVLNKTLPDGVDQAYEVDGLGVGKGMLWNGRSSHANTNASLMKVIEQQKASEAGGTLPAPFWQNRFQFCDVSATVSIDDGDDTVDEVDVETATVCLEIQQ

[3] = target: AMP-activated protein kinase, AMPK (Homo sapiens) (UniProt P54646+O43741+P54619+Q9UGJ0+Q9Y478+Q13131+Q9UGI9); experiment: AMP-dependent Kinase enzyme assay. An in vitro enzyme assay that detects ADP turnover that is directly proportional to AMPK activity. This uses naive AMPK that is activated during the assay with MK-8722; type: functional; details: 30 µM
[4] = target: Sialic acid-binding Ig-like lectin 9 (Homo sapiens) (UniProt Q9Y336); experiment: Hs-Siglec9 ALPHAscreen SOP 20170721; details: 10 µM
Sialic acid-binding Ig-like lectin 9 (Homo sapiens), sequence (Q9Y336 whole entry): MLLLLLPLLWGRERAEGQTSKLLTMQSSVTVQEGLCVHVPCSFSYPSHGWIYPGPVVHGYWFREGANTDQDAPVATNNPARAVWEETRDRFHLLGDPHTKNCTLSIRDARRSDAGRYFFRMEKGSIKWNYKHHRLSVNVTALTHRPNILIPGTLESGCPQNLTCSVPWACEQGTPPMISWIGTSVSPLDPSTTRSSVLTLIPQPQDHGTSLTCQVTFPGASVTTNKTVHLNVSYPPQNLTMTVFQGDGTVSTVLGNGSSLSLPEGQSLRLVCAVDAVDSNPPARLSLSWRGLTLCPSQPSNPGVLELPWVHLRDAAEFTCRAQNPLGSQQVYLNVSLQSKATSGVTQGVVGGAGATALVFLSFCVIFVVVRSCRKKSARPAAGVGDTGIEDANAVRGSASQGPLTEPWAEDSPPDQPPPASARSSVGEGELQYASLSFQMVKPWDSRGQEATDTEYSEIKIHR

[5] = system: Trypanosoma cruzi; experiment: Trypanosoma cruzi phosphomannomutase and mannose-1-phosphate guanylyltransferase assay; type: functional; details: 10 µM
[6] = target: T2, Arginase-2, mitochondrial (Homo sapiens) (UniProt P78540); experiment: in vitro enzyme assay to detect the production of urea directly proportional to the activity of Arginase II; type: functional; details: 33.3 µM; further: in the data most compounds retested in dose-response had high values
T2 sequence (whole entry): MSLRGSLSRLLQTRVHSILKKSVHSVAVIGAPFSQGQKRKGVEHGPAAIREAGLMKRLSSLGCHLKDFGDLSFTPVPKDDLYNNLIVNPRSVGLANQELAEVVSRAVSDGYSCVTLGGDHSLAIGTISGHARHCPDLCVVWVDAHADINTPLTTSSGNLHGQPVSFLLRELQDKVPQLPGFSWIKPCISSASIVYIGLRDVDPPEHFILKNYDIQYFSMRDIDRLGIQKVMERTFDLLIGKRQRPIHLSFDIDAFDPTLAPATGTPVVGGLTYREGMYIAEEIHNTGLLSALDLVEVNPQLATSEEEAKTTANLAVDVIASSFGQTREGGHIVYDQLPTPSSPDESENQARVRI

[7] = target: T3, Proteasome subunit beta (Trypanosoma cruzi) (UniProt O96673); experiment: Trypanosoma cruzi proteasome chymotrypsin-like activity (TcProtChymo) assay.; further: in the data most compounds retested in dose-response had high values; type: functional; details: 9.37 µM
T3 sequence (whole entry): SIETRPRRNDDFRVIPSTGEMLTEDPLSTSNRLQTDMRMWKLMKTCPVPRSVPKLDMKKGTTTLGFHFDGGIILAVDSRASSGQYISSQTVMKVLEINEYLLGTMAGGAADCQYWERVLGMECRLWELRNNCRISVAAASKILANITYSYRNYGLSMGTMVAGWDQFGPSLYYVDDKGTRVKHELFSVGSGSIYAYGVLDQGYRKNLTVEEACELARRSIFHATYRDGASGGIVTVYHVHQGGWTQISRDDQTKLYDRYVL

[8] = species on record: Homo sapiens; experiment: To identify inhibition of the IFN signalling (Jak-Stat) pathway via expression of an eGFP reporter gene under the control of an IFN-stimulated response element (ISRE) containing MxA promoter.; type: functional; details: 30 µM
[9] = target: T4, Tyrosyl-tRNA synthetase, putative (Trypanosoma cruzi (strain CL Brener)) (UniProt Q4DSP6); experiment: Trypanosoma cruzi tyrosyl tRNA synthetase (TcYRS) _High Tyrosine SOP; type: functional; details: 30 µM; further: in the data most compounds retested in dose-response had high values
T4 sequence (whole entry): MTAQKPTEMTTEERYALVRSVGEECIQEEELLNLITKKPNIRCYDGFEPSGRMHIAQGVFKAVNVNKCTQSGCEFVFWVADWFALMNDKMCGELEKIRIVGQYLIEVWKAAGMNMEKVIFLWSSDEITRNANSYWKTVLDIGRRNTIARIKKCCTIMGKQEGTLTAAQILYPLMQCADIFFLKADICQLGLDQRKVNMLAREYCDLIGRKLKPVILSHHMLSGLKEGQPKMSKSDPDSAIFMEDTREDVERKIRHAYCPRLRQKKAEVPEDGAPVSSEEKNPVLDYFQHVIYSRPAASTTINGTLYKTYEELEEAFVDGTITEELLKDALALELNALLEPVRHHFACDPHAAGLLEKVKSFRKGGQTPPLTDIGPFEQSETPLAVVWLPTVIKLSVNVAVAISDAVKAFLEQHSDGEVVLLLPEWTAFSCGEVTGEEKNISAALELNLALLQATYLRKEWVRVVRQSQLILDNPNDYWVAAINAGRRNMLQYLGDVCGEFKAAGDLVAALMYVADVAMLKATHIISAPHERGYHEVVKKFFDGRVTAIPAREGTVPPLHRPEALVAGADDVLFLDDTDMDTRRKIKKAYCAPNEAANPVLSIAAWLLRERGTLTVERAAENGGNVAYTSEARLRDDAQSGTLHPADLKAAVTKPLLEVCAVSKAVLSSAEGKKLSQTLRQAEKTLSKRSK

[10] = target: T4, Tyrosyl-tRNA synthetase, putative (Trypanosoma cruzi (strain CL Brener)); experiment: Trypanosoma cruzi tyrosyl tRNA synthetase (TcYRS) SOP; type: functional; details: 30 µM
[11] = target: Chromo domain-containing protein 1 (Saccharomyces cerevisiae (strain ATCC 204508 / S288c) (Baker's yeast)) (UniProt P32657); experiment: ScCHD-1 Enzyme Inhibition Assay; type: functional; details: 30 µM; further: in the data most compounds retested in dose-response had high values
Chromo domain-containing protein 1 (Saccharomyces cerevisiae (strain ATCC 204508 / S288c) (Baker's yeast)), sequence (P32657 whole entry, the tested form may be a part): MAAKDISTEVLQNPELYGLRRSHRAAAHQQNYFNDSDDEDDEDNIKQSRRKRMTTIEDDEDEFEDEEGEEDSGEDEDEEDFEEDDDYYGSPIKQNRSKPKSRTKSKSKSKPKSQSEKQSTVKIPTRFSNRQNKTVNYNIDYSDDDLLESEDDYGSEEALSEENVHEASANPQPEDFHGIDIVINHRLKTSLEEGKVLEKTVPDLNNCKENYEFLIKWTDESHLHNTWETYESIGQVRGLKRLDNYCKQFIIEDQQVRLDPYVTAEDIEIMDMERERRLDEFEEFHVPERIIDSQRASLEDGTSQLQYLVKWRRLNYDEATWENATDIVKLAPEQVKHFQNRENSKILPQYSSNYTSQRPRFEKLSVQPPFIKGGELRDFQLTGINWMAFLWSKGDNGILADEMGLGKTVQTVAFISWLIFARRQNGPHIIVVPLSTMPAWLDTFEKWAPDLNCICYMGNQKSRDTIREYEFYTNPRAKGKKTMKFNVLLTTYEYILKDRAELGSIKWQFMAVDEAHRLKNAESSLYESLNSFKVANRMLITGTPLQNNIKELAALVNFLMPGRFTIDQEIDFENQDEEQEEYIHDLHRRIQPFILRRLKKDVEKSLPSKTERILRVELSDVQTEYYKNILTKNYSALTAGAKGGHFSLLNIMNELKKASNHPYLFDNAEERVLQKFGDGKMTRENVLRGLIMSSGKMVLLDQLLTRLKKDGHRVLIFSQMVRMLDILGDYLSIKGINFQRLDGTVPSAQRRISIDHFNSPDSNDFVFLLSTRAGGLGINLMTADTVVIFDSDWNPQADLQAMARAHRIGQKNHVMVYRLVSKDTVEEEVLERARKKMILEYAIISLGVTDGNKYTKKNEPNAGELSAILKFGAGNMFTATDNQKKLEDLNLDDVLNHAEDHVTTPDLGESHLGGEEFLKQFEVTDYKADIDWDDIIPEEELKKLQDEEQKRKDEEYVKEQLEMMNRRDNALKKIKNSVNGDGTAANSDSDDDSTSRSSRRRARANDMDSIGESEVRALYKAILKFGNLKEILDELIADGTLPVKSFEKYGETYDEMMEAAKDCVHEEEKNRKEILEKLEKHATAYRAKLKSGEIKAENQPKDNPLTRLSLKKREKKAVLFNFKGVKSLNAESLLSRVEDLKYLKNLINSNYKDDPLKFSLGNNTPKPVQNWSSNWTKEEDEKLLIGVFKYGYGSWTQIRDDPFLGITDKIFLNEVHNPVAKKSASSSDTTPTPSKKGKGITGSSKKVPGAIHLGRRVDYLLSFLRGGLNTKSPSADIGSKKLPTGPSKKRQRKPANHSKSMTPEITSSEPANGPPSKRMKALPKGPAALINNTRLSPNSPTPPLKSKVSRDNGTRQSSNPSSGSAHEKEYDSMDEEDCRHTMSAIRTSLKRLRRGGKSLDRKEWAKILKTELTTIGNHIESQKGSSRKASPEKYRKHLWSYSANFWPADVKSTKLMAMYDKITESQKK

Protein translocase subunit SecA (Escherichia coli (strain K12)), sequence (P10408 whole entry): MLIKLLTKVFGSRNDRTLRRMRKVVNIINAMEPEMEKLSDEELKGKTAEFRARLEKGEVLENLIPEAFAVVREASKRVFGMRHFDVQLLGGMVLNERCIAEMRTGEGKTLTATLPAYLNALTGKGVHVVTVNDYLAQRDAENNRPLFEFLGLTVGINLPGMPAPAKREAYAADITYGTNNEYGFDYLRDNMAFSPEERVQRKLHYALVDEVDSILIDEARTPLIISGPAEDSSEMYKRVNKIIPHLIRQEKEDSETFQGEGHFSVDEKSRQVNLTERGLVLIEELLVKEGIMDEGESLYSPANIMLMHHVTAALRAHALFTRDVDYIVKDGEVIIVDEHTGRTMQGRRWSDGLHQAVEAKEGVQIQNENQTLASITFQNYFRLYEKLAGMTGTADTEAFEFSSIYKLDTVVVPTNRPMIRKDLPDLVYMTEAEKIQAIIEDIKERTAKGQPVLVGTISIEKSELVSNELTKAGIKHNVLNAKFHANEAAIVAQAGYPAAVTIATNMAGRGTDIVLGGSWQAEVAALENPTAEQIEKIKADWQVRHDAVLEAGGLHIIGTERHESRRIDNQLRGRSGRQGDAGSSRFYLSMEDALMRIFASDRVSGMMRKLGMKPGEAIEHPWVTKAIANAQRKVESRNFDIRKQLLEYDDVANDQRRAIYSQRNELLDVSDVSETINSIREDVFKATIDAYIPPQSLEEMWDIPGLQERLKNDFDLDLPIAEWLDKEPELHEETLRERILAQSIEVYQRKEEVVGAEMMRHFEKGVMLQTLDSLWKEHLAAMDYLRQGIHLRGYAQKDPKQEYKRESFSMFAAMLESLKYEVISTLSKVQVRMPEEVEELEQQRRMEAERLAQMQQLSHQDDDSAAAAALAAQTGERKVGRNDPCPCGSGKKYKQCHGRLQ

Compound | Percent Effect [1] [%] | Percent Effect [2] [%] | Percent Effect [3] [%] | Percent Effect [4] [%] | Percent Effect [5] [%] | Percent Effect [6] [%] | Percent Effect [7] [%] | Percent Effect [8] [%] | Percent Effect [9] [%] | Percent Effect [10] [%] | Percent Effect [11] [%]
CCN(C(=O)COC)C(c1cccnc1)c1ccc2c(c1)CCO2 (stereo unspecified) | 2.93 | 2.74 | 0.259 | 5.98 | -8.13 | -1.2 | 19.8 | 5.88 | 9.38 | 11.1 | -1.24
c1cc2nc(C3CCN(CC4CC4)CC3)nn2cc1N1CCCC1 | -0.605 | 11 | -111 | 9.79 | 0.595 | 0.399 | 11.4 | 7.29 | 13.5 | -1.24 | -6.62
Cc1oc(-c2nc(C#N)c(N(C)C)o2)cc1S(=O)(=O)N1CCCC1 | -3.98 | 4 | -2.67 | 8.99 | 2.75 | -7.92 | 17.2 | -8.23 | 1.06 | 10.3 | -0.712
O=C(CCC1CCCC1)NCCn1nc(C2CCNC2)c2cccnc21 (stereo unspecified) | -0.0662 | 0 | 8.6 | 2.58 | 4.53 | -0.699 | 3.26 | -34.5 | 3.19 | 6.41 | -1.12
CC1=N[C@@]2(CC[C@@H]3CN(S(=O)(=O)CC(C)C)C[C@@H]32)C(=O)N1CC(C)C | -5.41 | 5.41 | 5.56 | -6.18 | -2.64 | 2.23 | 23.8 | -9.78 | 3.24 | 10.3 | -0.878
O=C([C@@H]1CC[C@@H]2[C@@H](CCN2Cc2cccc(F)c2)O1)N1CCCCO1 | 3 | -34.7 | 4.08 | 2.78 | -3.28 | -52.5 | 9.23 | 16.6 | 2.08 | 22.5 | -4.83
CNS(=O)(=O)c1cccc(CNC(=O)c2c(C)nn(C)c2C)c1 | -5.54 | 11.4 | -3.57 | -3.8 | -2.15 | 1.07 | 9.78 | 30.5 | -1.04 | 2.53 | -12.7
COCCN1CCCC(O)(CN2CCN(c3ncccc3C)CC2)C1=O (stereo unspecified) | 5.28 | -27 | -3.41 | 7.83 | -5.21 | 0.476 | 15.3 | 9.99 | 8.99 | 12.2 | -5.83
CCc1n[nH]c(C2CN(C(=O)c3cnns3)CCO2)n1 (stereo unspecified) | -3.59 | 0 | 2.14 | -2.18 | -4.63 | -19 | 2.7 | 15.6 | 1.48 | -3.8 | -1.39
COCc1noc(-c2ccc(N(C)Cc3cc(C)no3)nc2)n1 | -1.27 | 0 | -1.25 | 9.06 | 5.79 | 10.9 | 6.9 | 17.1 | 5.82 | 7.32 | -6.04
COc1ncccc1NC(=O)NC1CCOc2ccccc21 (stereo unspecified) | -1.57 | 16.2 | -3.28 | 8.29 | 5.29 | -4.62 | 8.08 | 23.4 | 6.93 | 25.6 | -3.65
CN(CCCOc1ccc(F)cc1)Cc1nc2c(cnn2C)c(=O)[nH]1 | -0.991 | 15.8 | 0.698 | -3.57 | 4.39 | 1.8 | 14.8 | 0.0389 | 8.37 | 23.5 | -8.26
Cc1ccc(C(=O)N2CCN(CC(O)c3ccc(F)cc3)CC2)s1 (stereo unspecified) | -2.93 | 7.89 | 6.49 | 18.1 | -0.564 | 0.766 | 4.34 | 13.7 | 5.39 | 9.76 | -0.68
CCc1ccccc1-n1cc(O)c(C(=O)N2CCCCC2)n1 | -2.01 | -29.7 | 5.9 | -1.13 | -4.36 | 0.185 | 4.85 | 20.6 | -23.8 | -45.1 | 2
COCCN1C(=O)CC(N2CCN(c3ccc(OC)cc3)CC2)C1=O (stereo unspecified) | 1.03 | 6.94 | 1.7 | 4.19 | 4.37 | 13.7 | 16.8 | -7.93 | 8.42 | 15.4 | -3.31
Cc1ccn(-c2ccc(C(=O)N3CCCC(C(N)=O)C3)cc2)n1 (stereo unspecified) | -6.07 | 10.1 | -10.5 | 3.7 | -5 | -1.9 | 5.16 | 28.1 | 0.493 | 8.86 | -4.17
NC(=O)c1ccc(NC(=O)CCN2CCCC(N3CCCC3)C2)cc1 (stereo unspecified) | -9.36 | 13.5 | -4.04 | 16.5 | 8.98 | 22.5 | 9.38 | 19.4 | 9.9 | 15.8 | -5.57
CCn1c(C2CCCN(Cc3nccn3CCOC)C2)nn(C)c1=O (stereo unspecified) | -0.824 | 8.11 | -5.71 | 28.2 | 3.03 | 32.5 | 3.69 | -44.6 | 9.68 | 18.5 | -6.18
CC(=O)Nc1nc(C(=O)N2CCCC2Cn2cc(C)cn2)cs1 (stereo unspecified) | -5.22 | 10.4 | 1.53 | 17.1 | -6.76 | 1.47 | 14.5 | 26.6 | 2.86 | 9.41 | -19.2
CC(=O)N1CCn2c(COCc3csc(C)n3)cnc2C1C (stereo unspecified) | -5.84 | 18.7 | -3.96 | 4.19 | 4.05 | -55.7 | 9.57 | 7.41 | -10.4 | 15 | -9.91
Cc1ccccc1C(=O)NCc1ccc(N2CCNC(=O)C2)cc1 | 1.43 | 5.41 | -9.32 | 6.76 | 1.16 | -14.8 | 14.3 | -13.4 | 15.3 | 17.1 | -3.63
